Screens deposited in PubChem by several laboratories.
ARNT TACC3 PPI: disruptors of human ARNT/TACC3 interaction | 0.66% of 390,000 active | inhibition, % at 9.99 µM | AlphaScreen His-ARNT PAS-B/GST-TACC3 binding, luminescence; TACC3 fragment carries E629A point mutation | Q9Y6A5;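 active = mean inhibition of replicates at least 50% and at least half of replicates each reaching 50%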;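 also: 0% = complete ARNT plus TACC3 wells and 100% = ARNT alone without TACC3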
AI-2 QS modul: modulates the Vibrio harveyi AI-2 quorum sensing system; Vibrio harveyi JMH597 AI-2 luminescence/OD600 ratio, 9 h; active compounds read low; strain lacks LuxN and CqsS sensors; 0 = neutral-control median; activity change, % at 7.5 µM; 0.4% of 300,000 active; AID 2094; in the data active = activity change below about -75%, passing the limit was not always enough;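 also: luminescence divided by OD600 gain over 9 h not by final OD600 alone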
aDG glyco up: increases alpha dystroglycan glycosylation. 0.22% of 360,000 active. Pro5-aDG cells, alpha-DG glycosylation AlphaScreen (IIH6); 0% Pro5, 100% B10-LARGE cell signal. activation, % at 10 µM;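 active = activation of at least 8% versus controls, or a plate z-score of at least 8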;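 also: Pro5 are CHO cells carrying HIG-tagged alpha-DG that lacks glycosylation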
Mot1-301 SUMO: SUMOylation pathway inhibition by Mot1-301 growth rescue | S. cerevisiae Mot1-301 growth rescue, ATP luminescence, 38.5C; percent above DMSO median, 100 means doubled | growth rescue, % at 18.8 µM | 1% of 320,000 active;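 active = every valid replicate shows activation above 250% relative to neutral control wells; inactive = the rest, any valid replicate at or below 250%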;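 also: OY570 slx delta 5 strain wells were the positive control but not used for scaling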
Bfl-1 A1 inh: inhibitors of the anti-apoptotic protein A1, read as caspase activation | MEF A1-2A-BIM cells, Caspase-Glo 3/7 luminescence, 3 h; percent of clofoctol response, vehicle zero | caspase activation, % (concentration not given with the values) | 0.066% of 330,000 active | AID 2462;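 active = over half of replicate activation scores above 10%, or exactly half above 10 with the replicate mean above 10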
Numbers without * were called inactive; u = inconclusive; x = not tested or not shown; + = active, no number. Only some compounds are listed: those with a hit (about 1.8% of all), similar ones and a draw of the others.

SMILES	ARNT TACC3 PPI	AI-2 QS modul	aDG glyco up	Mot1-301 SUMO	Bfl-1 A1 inh
Cc1ccc(CNC(=O)c2ccc([N+](=O)[O-])o2)cc1	3	9	1	-1	1
Cc1ccc(S(=O)(=O)Nc2ccc3c(c2)C(=O)N([C@H](C)CO)C[C@H](C)[C@@H](CN(C)Cc2ccc(C(=O)O)cc2)O3)cc1	-16	x	x	x	x
Cc1ccc(-c2cnc3c(c2)C(=O)N([C@H](C)CO)C[C@H](C)[C@@H](CN(C)C(=O)c2ccccc2)O3)cc1	1	x	x	x	x
Cc1nc(N2CCc3ccccc3C2)[nH]c(=O)c1Cc1ccccc1	0	23	0	-9	-1
CC(C)NC(=O)Nc1cccc2c1O[C@H](CN(C)Cc1ccc(Oc3ccccc3)cc1)[C@H](C)CN([C@@H](C)CO)C2=O	2	x	x	x	x
COc1ccc(N2CCN(c3ncnc4scc(-c5ccc(F)cc5)c34)CC2)cc1	9	-1	0	-25	1
O=C(NNc1nc2cc3c(cc2s1)OCCO3)c1ccc(F)cc1	21	-90*	0	1	-1
Cc1onc(-c2c(F)cccc2Cl)c1C(=O)Nc1ccccc1N1CCOCC1	4	19	0	4	0
Nc1nc(Cl)nc2c1ncn2[C@H]1C[C@H](O)[C@@H](CO)O1	-3	-158*	0	188	u
C[C@H]1CN([C@@H](C)CO)C(=O)c2cc(NC(=O)Cn3cnnn3)ccc2O[C@H]1CN(C)Cc1ccc(Oc2ccccc2)cc1	1	x	x	x	x
COc1cc(/C=C(\NC(=O)c2ccccc2)C(=O)N2CC3CC(C2)c2cccc(=O)n2C3)cc(OC)c1OC (stereo unspecified)	-19	16	1	+	0
COCc1[nH][nH]c(=O)c1C=Nc1ccc(Cl)cc1	x	20	0	-5	1
CNC(=S)N(CCc1c(C)[nH]c2ccc(F)cc12)Cc1cccnc1	4	11	0	354*	0
Cc1cc(C(=O)NNC(=S)NC(=O)/C=C/c2ccccc2Cl)n[nH]1	62*	61	0	0	1
CC(C)(C)C1=Nn2c(nnc2-c2ccco2)SC1	-7	18	0	-9	u
CC(C)NC(=O)Nc1ccc2c(c1)C(=O)N([C@@H](C)CO)C[C@@H](C)[C@H](CN(C)C(=O)C1CCCCC1)OCCCC[C@H](C)O2	46*	x	x	x	x
CC(Sc1nc(N)cc(=O)[nH]1)C(=O)NC1CCCCC1 (stereo unspecified)	-6	x	0	+	1
C/C(N)=C(/C#N)C(=O)COC(=O)c1ccccc1Cc1ccccc1	2	21	0	-15	0
CNc1nc(-c2ccccc2)nc(-c2ccc(OC)cc2)c1C#N	-7	22	0	-1	0
Cc1[nH]c2ccccc2c1/C=N/NC(=O)C1CC1(c1ccccc1)c1ccccc1 (stereo unspecified)	3	15	0	x	0
NC1CCN(c2c(F)cc3c(=O)c(C(=O)O)cn(C4CC4)c3c2Cl)C1 (stereo unspecified)	-3	-88*	0	14	1
Nc1ccccc1NC(=O)c1ccccc1	-2	15	0	143	-1
COc1cccc(/C=N/NC(=O)C(=O)NCc2ccco2)c1O	60*	15	0	-15	0
C=CCSc1nnc(-c2cc3c(-c4ccccc4)nn(C)c3s2)n1C	48*	16	2	10	0
O=[N+]([O-])c1ccc(NN=Cc2ccc(O)cc2O)nc1	29	x	1	x	x
SMILES	ARNT TACC3 PPI	AI-2 QS modul	aDG glyco up	Mot1-301 SUMO	Bfl-1 A1 inh
Clc1cccc(N/N=C/c2ccc(N3CCOCC3)cc2)c1	-1	37	0	326*	-1
NC(=O)N/N=C/c1coc2ccc3ccccc3c2c1=O	-2	2	0	334*	0
O=C(NC(=S)N1CCCCCC1)c1ccccc1	2	12	0	4	0
S=c1[nH]nc(C2CCCCC2)n1/N=C/C=C/c1ccccc1	8	-92*	0	228	0
CCOc1ccccc1NC(=O)COC(=O)COc1c(Cl)cc(Cl)c2ccc(C)nc12	-10	15	0	-8	0
CC1CCN(C(=S)c2ccc([N+](=O)[O-])cc2)CC1	0	7	0	24	0
CC(=O)C1C(c2cn(-c3ccccc3)nc2-c2cccs2)NC(=O)NC1(O)C(F)(F)F (stereo unspecified)	47*	12	0	-6	0
O=C(Nc1ccc(F)cc1F)c1ccc2ncsc2c1	-1	21	0	335*	-6
Cc1ccc(S(=O)(=O)N(C(=O)c2ccco2)c2cc3sc(=O)oc3c3ccccc23)cc1	12	5	6.6*	-7	0
Oc1c(CN2CCN(c3ccccn3)CC2)cc(Cl)c2cccnc12	60*	u	-1	105	0
CCc1ccc([C@@H]2CC=C(C(=O)O)[C@H](c3ccccc3F)N2S(=O)(=O)c2ccc(C)cc2)cc1	-4	x	0	302*	0
CC(C)Oc1cccc(C(=O)NC(=S)Nc2cccc(NC(=O)c3ccccc3Cl)c2)c1	49*	16	0	150	0
CCOC(=O)c1c(NC(=O)c2nn(CC)cc2Br)sc2c1CCCCC2	-2	-3	0	858*	0
CCCCOc1ccccc1C1NC(=O)NC(C)=C1C(=O)OCCOCC (stereo unspecified)	-4	-3	0	-9	0
COc1cccc(N=Nc2c(=O)[nH]n3c(=O)c4c([nH]c23)CCC4)c1	18	21	0	6	-1
O=C(CN(Cc1ccc2c(c1)OCO2)C(=O)CNC(=O)c1ccco1)NC1CCCCC1	3	29	0	335*	u
O=C(CCn1c(=O)[nH]c2ccccc2c1=O)N1CC=C(c2ccccc2)CC1	2	x	0	-10	0
CCOC(=O)c1ccccc1NC(=O)COC(=O)C1=COCCO1	-8	22	0	286*	0
CC(=O)c1ccc(NC(=O)c2ccc3nc(-c4ccco4)c(-c4ccco4)nc3c2)cc1	11	17	0	3	0
O=C(CCN1CCN(Cc2ccccc2)CC1)Nc1ccccc1Cl	-5	32	0	327*	1
Cc1cc(N(C)N)nc(NC(=O)NS(=O)(=O)c2ccccc2Cl)n1	59*	29	0	-11	0
O=[N+]([O-])c1cc(Cl)ccc1N1CCN(c2cccc(C(F)(F)F)c2)CC1	13	-10	0	-14	0
CCc1nc2ccc(C(=O)NCCN3CCOCC3)cn2c1N(CCC(C)C)CCN(C)C	x	x	0	x	x
O=C(NCC1CCCO1)C1CCN(C2CCN(CCCC3CCCC3)CC2)CC1 (stereo unspecified)	x	15	1	35	-1
COc1ccccc1C#Cc1cnc2c(c1)C(=O)N([C@H](C)CO)C[C@H](C)[C@H](CN(C)C(=O)CC1CC1)O2	-1	x	x	x	x
O=C(O)CSc1cc(NS(=O)(=O)c2ccc(Br)cc2)c2ccccc2c1O	97*	39	3.4*	-9	0
CCC(C)NC(=S)Nc1ccccc1 (stereo unspecified)	-8	9	0	x	x
Cc1c(C(=O)O)cccc1[N+](=O)[O-]	x	x	0	144	0
